Bioassay records: PubChem BioAssay, several laboratories
Sampled rows, rich in hits. Any-hit rate of the full collection: about 2.1%.
ABCB6 inh MLPCN: ABCB6 transporter inhibitors, primary screen, K562-ABCB6 cells, flow cytometry, MLPCN library | K562-ABCB6 porphyrin accumulation, 1 h; hits give low values | fluorescence ratio to DMSO, % at 10 µM | 360,000 tested, 0.19% active | AID 602162, 2011;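 active = fluorescence ratio to DMSO below 75%, the collection mean minus 3 SD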;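 note: signal is porphyrin accumulated inside mitochondria; 100% equals median channel fluorescence of DMSO control wells; lower ratio means ABCB6 inhibition with less porphyrin fluorescence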
Target sequence (Q9NP58 whole entry, looked up): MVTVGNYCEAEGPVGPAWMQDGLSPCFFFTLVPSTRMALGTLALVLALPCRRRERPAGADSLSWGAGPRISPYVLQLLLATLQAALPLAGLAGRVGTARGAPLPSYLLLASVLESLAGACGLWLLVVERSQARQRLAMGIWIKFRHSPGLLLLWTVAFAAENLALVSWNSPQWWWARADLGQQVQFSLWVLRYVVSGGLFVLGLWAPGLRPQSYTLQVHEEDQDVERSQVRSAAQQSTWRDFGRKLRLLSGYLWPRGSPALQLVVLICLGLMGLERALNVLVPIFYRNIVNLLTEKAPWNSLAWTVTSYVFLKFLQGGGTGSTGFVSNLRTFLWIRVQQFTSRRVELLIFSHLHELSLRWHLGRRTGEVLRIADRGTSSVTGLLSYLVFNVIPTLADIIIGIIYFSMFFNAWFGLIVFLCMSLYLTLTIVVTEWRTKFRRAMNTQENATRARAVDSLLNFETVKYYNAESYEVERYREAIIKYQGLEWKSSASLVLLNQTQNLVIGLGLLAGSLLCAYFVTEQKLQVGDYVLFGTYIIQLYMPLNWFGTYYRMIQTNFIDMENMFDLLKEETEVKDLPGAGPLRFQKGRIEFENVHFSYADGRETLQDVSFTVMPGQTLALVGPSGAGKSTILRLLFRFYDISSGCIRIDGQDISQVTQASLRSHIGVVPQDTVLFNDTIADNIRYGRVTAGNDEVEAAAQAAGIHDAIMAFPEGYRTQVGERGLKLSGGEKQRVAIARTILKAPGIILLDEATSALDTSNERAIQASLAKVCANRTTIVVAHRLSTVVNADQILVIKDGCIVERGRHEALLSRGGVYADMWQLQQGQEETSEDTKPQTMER
SMARCA2 activ: SMARCA2 (BRM) function activators, primary screen, cell-based, luminescence, high throughput | MG213 cells, MMTV-luciferase reporter, dexamethasone, overnight | activation, % at 9.1 µM | 370,000 tested, 1% active; in the data active = activation above about 7.8%;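 note: 0% = vehicle wells and 100% = reference activator wells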
MsrA act: bovine MsrA enzyme activators, primary screen, biochemical, absorbance, HTS; purified bovine MsrA, absorbance read-out; activation, % at 10.6 µM; 360,000 tested, 0.3% active; in the data active = activation above about 7.5%;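 note: 0% = vehicle and 100% = reference activator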
MsrA inh: bovine MsrA enzyme inhibitors, primary screen, biochemical, absorbance, HTS; Methionine sulfoxide reductase A (Bos taurus); purified bovine MsrA, absorbance read-out; inhibition, % at 15.5 µM; 360,000 tested, 0.75% active; AID 651718, 2012; in the data active = inhibition above about 4.5%;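 note: 0% = vehicle wells with enzyme and 100% = reference inhibitor wells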
MsrA act confirm: bovine MsrA activators, retest, confirmation, biochemical, absorbance, HTS; shares compounds with MsrA act; purified bovine MsrA, absorbance read-out; activation, % at 10.6 µM; 1,000 tested, 12% active; AID 602270, 2012; in the data active = activation above about 4%;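 note: enzyme coupled to thioredoxin and thioredoxin reductase with NADPH; 0% = vehicle wells and 100% = reference activator wells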
* = called active by the depositor; x = no result shown.

SMILES	ABCB6 inh MLPCN	SMARCA2 activ	MsrA act	MsrA inh	MsrA act confirm
Fc1ccc(-c2nc3ccc(Br)cn3c2Cc2cccc(Cl)c2)cc1	102	3	8.2*	0	-2
NC1=C(Cl)C(=O)c2ccccc2C1=O	98	-6	18*	-1	12*
Cc1cccc(NNC(=S)Nc2c(C)cccc2C)c1	100	3	8.0*	1	1
CN(C(=O)c1cc(COc2c(F)cccc2F)on1)C1CCOC1 (centres undefined)	91	3	-4	0	x
CC1COc2ccccc2N1C(=O)c1ccc(Cl)cc1 (centres undefined)	97	-1	9.0*	0	-5
O=C1N[C@@H](Cc2ccccc2)COC(=O)[C@H](Cc2ccc(F)cc2)C/C=C\C[C@H]1CC(=O)N(CCO)Cc1ccccc1	95	-3	19*	-2	-1
Cc1ccc(CN2CCCCC(NC(=O)C(C)(C)C)C2=O)cc1 (centres undefined)	x	-3	x	x	x
CN(C)[C@H]1CCN(c2ccc3c(c2)O[C@H]2CCN(C2)S3(=O)=O)C1	x	-3	x	x	x
COc1ccc(C2=NS(=O)(=O)N(C)C(C(=O)N3C(C)CCCC3C)=C2)cc1 (centres undefined)	97	0	-4	4	x
CCN(CC)S(=O)(=O)c1ccc(N2CCCCC2)c(NC(=O)/C=C/c2ccc(OC)c(OC)c2)c1	99	-2	15*	2	3
CCOC(=O)[C@]12CCCCC/C=C\1N(CCc1ccc(Cl)cc1)C(=O)[C@H]2CC(=O)NCC12CC3CC(CC(C3)C1)C2	x	-6	x	x	x
ClCCn1cnc2c(SCc3ccccc3Cl)ncnc21	91	6	1	0	x
Cc1cc(OCC(=O)N(C)C2CCCCC2)cc(C)c1Cl	104	6	-2	0	x
Oc1c(Cl)cc(Oc2cc(Cl)c(O)c(CN3CCOCC3)c2)cc1CN1CCOCC1	94	3	8.7*	0	-1
O=C(NCCCc1ccccc1)OC1CCC12CCC(c1ccccc1)CC2 (centres undefined)	x	-2	x	x	x
COc1cccc(/C=C(\C)C(=O)c2c(C)cc(C)[nH]c2=O)c1OC	97	1	-5	1	x
O=C(CC1CCCCC1)Nc1ccc(-c2ccc3nncn3n2)cc1	89	3	7.7*	0	-1
Cn1c(N=Nc2ccccc2)nc2ccccc21	95	-3	7.7*	1	-1
O=C(NC1(C(F)(F)F)N=C2SCCN2C1=O)C1CCCCC1 (centres undefined)	95	1	7.8*	-2	-1
COc1ccccc1N1CCN(S(=O)(=O)c2ccc3c(c2)CCC(=O)N3)CC1	x	0	x	x	x
COc1ccccc1C(=O)N1CCCC(c2nc(-c3cccs3)no2)C1 (centres undefined)	x	3	x	x	x
CCCCN(CC)C(=O)c1cc2c(=O)n3cccc(C)c3nc2s1	99	-3	10*	1	-2
CCOc1ccccc1-c1nc(-c2ccncc2)no1	99	0	8.4*	-1	-1
CS(=O)(=O)N(CC(=O)N1CCOCC1)c1cccc(F)c1	94	-1	9.2*	0	-1
CS(=O)(=O)c1ccc2nc(NC(=O)c3cc([N+](=O)[O-])cc([N+](=O)[O-])c3)sc2c1	95	3	11*	-1	0
SMILES	ABCB6 inh MLPCN	SMARCA2 activ	MsrA act	MsrA inh	MsrA act confirm
O=C(COC(=O)c1ccc(Sc2ncn[nH]2)c([N+](=O)[O-])c1)Nc1ccc(Cl)c(Cl)c1	x	0	x	x	x
COc1ccc(S[C@]2(C(=O)N3CCN(c4ncccn4)CC3)CC(=O)N[C@@H]2c2ccc(OC)cc2)cc1	x	-2	x	x	x
CC(CCN1CCC(C(O)(c2ccccc2)c2ccccc2)CC1)Oc1ccc(OC(F)(F)F)cc1 (centres undefined)	x	-5	x	x	x
COC(=O)C1CN(Cc2cn(Cc3ccc(Cl)cc3)nn2)CCS(=O)(=O)N1Cc1ccccc1 (centres undefined)	x	-6	x	x	x
C=C1CCC[C@]2(C)C[C@H]3OC(=O)C(CN(C)CC(OC)OC)[C@H]3CC12 (some centres undefined)	97	1	8.7*	0	-2
Cn1c(Oc2ccncc2)nc2cc(-c3ccsc3)sc2c1=O	100	1	15*	3	-2
Cc1ccc(S(=O)(=O)NC(c2ccccc2)C(C)C(=O)n2nc(C)cc2C)cc1 (centres undefined)	92	0	8.1*	0	1
CN1N=C(c2ccc(Cl)cc2)CC(c2ccc(Cl)cc2)C1=O (centres undefined)	100	0	-8	-1	x
Cc1cccc(N(CC(=O)NC2CCCCC2)C(=O)CCCC(=O)Nc2ccccn2)c1	97	0	-3	-1	x
Cc1no[n+]([O-])c1COc1cccc(/C=N/Nc2nncn2N)c1	94	-10	12*	1	-3
CCC(C)Sc1nc2ccccc2c(=O)[nH]1 (centres undefined)	102	2	15*	0	-1
Brc1ccc(Cn2nnc(-c3ccc(N4CCOCC4)cc3)n2)cc1	x	0	x	x	x
CN(C)c1nc(OCCNC(=O)Nc2ccccc2)nc(N2CCCCC2)n1	94	1	-3	1	x
CCOC(=O)CC[C@H]1CC[C@]2(CCCN(C3CCCCC3)C2)O1	x	-2	x	x	x
CCc1nnc(N/N=C/c2ccc(-c3ccc([N+](=O)[O-])cc3)o2)n1N	140	3	8.4*	1	0
Cc1ccc2cc(CCNC(=O)c3cccs3)c(=O)[nH]c2c1C	100	1	-8	1	x
CC(C)(C)N1Cc2nnn(Cc3ccccc3)c2-c2ccccc2S1(=O)=O	x	-4	x	x	x
COc1ccc(OC)c(CN2C(=O)CCCCC2(C)c2nnnn2C2CCCC2)c1 (centres undefined)	x	-3	x	x	x
COC(=O)[C@]12C[C@H](CC(=O)NCCc3ccccc3OC)C(=O)N(CCc3ccc(OC)c(OC)c3)C1=C[C@H](COCc1ccccc1)O[C@@H]2C	x	-2	x	x	x
COCc1[nH]nc2c1C(c1ccc(F)cc1)N(Cc1ccccc1)C2=O (centres undefined)	x	-5	x	-1	x
O=C(c1cc(Cl)ccc1F)N1CCCC(c2nc(-c3cccs3)no2)C1 (centres undefined)	x	-3	x	x	x
CC(C)(C)N(Cc1cn(Cc2ccccc2)nn1)S(=O)(=O)c1ccc(N2CCCCC2)cc1Br	x	8	x	x	x
CC1=C(C(=O)OC(C)C)C(c2cccc(F)c2)N2C(=O)C(C)SC2=N1 (centres undefined)	96	-1	9.8*	1	0
CCc1nn(CC(=O)NCCCN2CCOCC2)c(=O)c2cc3sccc3n12	98	-2	0	2	x
Cc1ccccc1CN1CCCCC(NC(=O)c2ccc(F)cc2)C1=O (centres undefined)	x	-1	x	x	x
Cc1cc(=S)[nH]c(=S)[nH]1	97	2	10*	1	8.2*
CC(C)c1ccc(Nc2n[nH]c(=S)s2)cc1	96	-3	8.6*	1	0
